In all, about 310,000 compounds went through this assay and about 14,000 (4.5%) showed an effect of 50% or more. Effects have a minus sign here. Shown is part of a subset that was picked to be rich in strong results.
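Note: peak tail current of the secondary pulse compared with the same well before compound.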

The target of this experiment is human ether-à-go-go-related gene (hERG) potassium channel (human, UniProt Q12809). The experiment in a line: primary screen, population patch clamp on CHO cells stably expressing hERG; higher = less effect of the substance.
human ether-à-go-go-related gene (hERG) potassium channel, sequence (Q12809 whole entry, looked up): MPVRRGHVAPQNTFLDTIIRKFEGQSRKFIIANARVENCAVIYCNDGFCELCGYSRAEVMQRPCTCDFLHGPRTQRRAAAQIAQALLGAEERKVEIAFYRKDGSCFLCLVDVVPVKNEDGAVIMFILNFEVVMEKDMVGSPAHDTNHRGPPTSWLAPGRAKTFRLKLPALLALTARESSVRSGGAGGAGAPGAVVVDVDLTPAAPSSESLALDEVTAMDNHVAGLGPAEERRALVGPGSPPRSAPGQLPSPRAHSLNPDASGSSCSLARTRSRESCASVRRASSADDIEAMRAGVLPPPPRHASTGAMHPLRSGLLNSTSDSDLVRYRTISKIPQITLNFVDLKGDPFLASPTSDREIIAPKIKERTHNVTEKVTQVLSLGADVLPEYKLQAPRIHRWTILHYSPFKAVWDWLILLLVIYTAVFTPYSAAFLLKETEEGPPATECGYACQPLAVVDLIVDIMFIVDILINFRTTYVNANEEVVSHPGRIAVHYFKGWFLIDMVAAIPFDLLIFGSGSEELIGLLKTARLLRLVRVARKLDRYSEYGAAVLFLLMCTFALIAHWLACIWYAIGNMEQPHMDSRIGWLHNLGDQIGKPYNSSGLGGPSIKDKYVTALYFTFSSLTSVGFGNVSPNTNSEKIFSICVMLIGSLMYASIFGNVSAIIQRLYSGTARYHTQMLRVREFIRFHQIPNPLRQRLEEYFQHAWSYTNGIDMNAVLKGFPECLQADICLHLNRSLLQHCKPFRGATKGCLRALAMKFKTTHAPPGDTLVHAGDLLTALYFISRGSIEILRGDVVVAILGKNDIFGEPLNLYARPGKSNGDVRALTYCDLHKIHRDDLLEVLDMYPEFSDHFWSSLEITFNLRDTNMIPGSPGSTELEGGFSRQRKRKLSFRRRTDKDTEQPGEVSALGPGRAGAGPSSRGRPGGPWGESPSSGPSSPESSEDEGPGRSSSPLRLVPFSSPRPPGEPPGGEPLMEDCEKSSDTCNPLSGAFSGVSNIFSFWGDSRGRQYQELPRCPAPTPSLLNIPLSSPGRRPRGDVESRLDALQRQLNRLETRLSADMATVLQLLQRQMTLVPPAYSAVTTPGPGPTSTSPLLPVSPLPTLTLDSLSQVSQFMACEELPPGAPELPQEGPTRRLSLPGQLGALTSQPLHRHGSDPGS
As to `CCCCNC(=O)CSc1cc(=O)n(C)c2ccccc12`, the “hERG current change (%, negative = inhibition) at 10uM” value is 4.11%. To `Cc1cccn2c(=O)c3cc(C(=O)NCC4CCCO4)c(=N)n(CCc4ccccc4)c3nc12` (stereo not shown) belongs -76.7%; to `Cc1ccc(C(=O)c2nocc2C(=O)c2cccs2)cc1`, -19.7%. For `Cc1cc(NC(=O)c2cc([N+](=O)[O-])cc([N+](=O)[O-])c2)n(-c2ccccc2)n1` the value was 7.63%; for `O=C(NN1C(=O)c2ccccc2NC1c1ccc([N+](=O)[O-])o1)c1ccc(Br)cc1` (stereo not shown), -72.7%. In the case of `O=C(Nc1ccc(Cl)cc1)Nc1ccccc1CC[N+](=O)[O-]`, the “hERG current change (%, negative = inhibition) at 10uM” value is given as 7.79%. For `CSCCC(NC(=O)c1ccc(Cl)cc1)C(=O)OCC(=O)NCc1ccco1` (stereo not shown) the value was -23.8%; for `CCOc1cc(/C=N/NC(=O)c2ccc(CN3CCOCC3)cc2)ccc1OC`, -19.1%. To `O=c1[nH]c(N2CCN(c3ccccc3)CC2)nc2c1CCCC2` belongs 2.28%; to `COc1ccc(C2=NC(=O)/C(=C\c3cc(OC)c(OC)c(OC)c3)O2)cc1`, 8.26%; to `CSc1nc2c(ccc3ccccc32)o1`, 12.9%. To `COc1cc(-c2noc(C)c2C#Cc2ccsc2)cc(OC)c1OC` belongs 10.8%.

With `CSc1nc(N2CCN(C)CC2)c2ccccc2n1`, the “hERG current change (%, negative = inhibition) at 10uM” value is given as -49.1%. For `CN(C)C(=O)COC(=O)[C@H](Cc1ccccc1)NC(=O)c1ccco1` the value was 7.23%; for `Cl.O=C1c2cccc3cccc(c23)C(=O)N1CCN1CCN(CC(O)COCc2ccc(Cl)cc2)CC1` (stereo not shown), -72.5%; for `CCOC(=O)CNC(c1ccccc1)c1cc(Br)ccc1NC(=O)CCN1CCOCC1` (stereo not shown), -68%.

As to `CCCn1nc(C(=O)NCCc2ccc(S(N)(=O)=O)cc2)c2ccccc2c1=O`, the “hERG current change (%, negative = inhibition) at 10uM” value is -15.8%. To `C=CCNC(=S)N1CCN(CCN=Cc2c(C)[nH]n(-c3ccc([N+](=O)[O-])cc3)c2=O)CC1` belongs -72.1%. To `COc1ccc(-c2noc(N3CCC(C(=O)Nc4ccccc4Cl)CC3)n2)cc1` belongs 10.8%. To `CN(Cc1ccccc1)C(=S)Nc1cccnc1` belongs 9.05%; to `COc1ccccc1C(=O)Nc1ccnn1C1CCN(C/C=C/c2ccccc2)CC1`, -78.9%. In the case of `COc1ccc(NC(=S)NC2CC3CCC(C2)N3Cc2ccco2)cc1` (stereo not shown), the “hERG current change (%, negative = inhibition) at 10uM” value is listed as -30.1%. For `COc1cccc(CC2(CO)CCCN(CC3=Cc4cc(Cl)ccc4OC3)C2)c1` (stereo not shown), the “hERG current change (%, negative = inhibition) at 10uM” value is recorded as -7.49%. For `O=C(N/N=C/c1cccnc1)c1ccc(Cn2cc([N+](=O)[O-])cn2)o1` the value was -8.7%; for `COc1ccccc1/C=N/NC(=O)c1cccc(OC(F)(F)C(F)F)c1`, -9.51%; for `COc1ccc(CNC(=O)CCc2nc3cc(S(=O)(=O)N(C)C)ccc3n2C)cc1OC`, 14.3%. For the molecule `COc1ccc(-n2nc(C(=O)NCC3CCCO3)c3ccccc3c2=O)cc1` (stereo not shown), the “hERG current change (%, negative = inhibition) at 10uM” value is listed as 31.7%. For `Cc1ccc(C(=O)n2c3ccccc3c3ccccc32)cc1` the value was 15.9%.

For `Cc1cccc(CSc2ccc(S(=O)(=O)N3CCCC3)cn2)c1`, the “hERG current change (%, negative = inhibition) at 10uM” value turned out to be 5.24%. For the molecule `N/C(=N\OC(=O)Nc1ccccc1)c1ncc([N+](=O)[O-])s1`, the “hERG current change (%, negative = inhibition) at 10uM” value is recorded as -2.31%.

As to `CCOc1ccc(-n2c(-c3ccccc3)c[n+]3c2CCCCC3)cc1.[Br-]`, the “hERG current change (%, negative = inhibition) at 10uM” value is -67%.

With `CCN(CC(=O)Nc1ccccc1OC)C(=O)C1CCCC1`, the “hERG current change (%, negative = inhibition) at 10uM” value is given as 0.547%. As for `CCOC(=O)C1CCCN(c2cc(=O)n(-c3ccccc3Cl)c(=O)[nH]2)C1` (stereo not shown), the “hERG current change (%, negative = inhibition) at 10uM” value was found to be 9.43%. For `O=C(C1=NN[C@@H]2C(=O)N(Cc3ccccc3)C(=O)[C@H]12)c1ccc(F)cc1` the value was 7.44%. To `COc1ccc([C@H]2CC(=O)C=C(c3cccc(C(C)C)c3)C2)cc1` belongs -2.79%.

For the molecule `CCCN1C2CCCC1CC(NC(=O)c1ccccc1OC)C2` (stereo not shown), the “hERG current change (%, negative = inhibition) at 10uM” value was -3.42%.

For the molecule `CC(C)(C(N)=O)N1CCN(c2ncc(C(F)(F)F)cc2Cl)CC1`, the “hERG current change (%, negative = inhibition) at 10uM” value is given as -42.4%.

As for `CC1CCC(N2CCN(C(=O)COc3ccccc3)CC2)CC1.O=C(O)C(=O)O` (stereo not shown), the “hERG current change (%, negative = inhibition) at 10uM” value was -31.4%. For `O=C(NCc1cccs1)c1cc2c(s1)-c1ccccc1OC2`, the “hERG current change (%, negative = inhibition) at 10uM” value is 1.42%. For `C[C@H](NC(=O)OCc1ccccc1)C(=O)NNC(=O)[C@H](Cc1ccccc1)NC(=O)OC(C)(C)C` the value was 31.2%. For `Cn1c(SCC(=O)N2CCCC2=O)nc2ccccc21` the value was 28.2%. To `CC12CCC(=O)N1C(C(=O)OCC(=O)Nc1cccc(Br)c1)CS2` (stereo not shown) belongs 6.89%.

Consider `COc1ccc(N2C(=O)C3CCCN3C2c2cc(OC)c(OC)cc2OC)cc1` (stereo not shown), for which the “hERG current change (%, negative = inhibition) at 10uM” value worked out at -4.23%. For `Cc1ccc2nc(C3CCN(CC(=O)N4CCCCCC4)CC3)[nH]c2c1` the value was -22.2%. To `CC(C)(C)NCCOCCOc1ccc(Cl)cc1C(C)(C)C.O=C(O)C(=O)O` belongs 0.207%; to `COc1cc(C(=O)O/N=C(\N)Cc2ccc([N+](=O)[O-])cc2)cc(OC)c1OC`, -68.9%.

These data come from paper PMC4336329 (PLoS ONE, 2015).
